Tested on: HCI01 (cells of a triple-negative basal-like breast cancer xenograft)
Assay: cell viability of combination (% of vehicle); higher = less cytotoxic
Conditions: 1 µM; 72 h; partner dose: 10 nM
Procedure: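 PDX cells were treated for 72 h with each drug at 1 µM plus afatinib (10 nM; 1 µM for WHIM30). Luciferase viability is expressed as percent of vehicle.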

In order of rising “cell viability of combination” value:
1. CCCCCCCCCCCCCCCC[N+](C)(C)C.[Br-] [Cetrimonium Bromide (CTAB)] + CN(C)C/C=C/C(=O)Nc1cc2c(Nc3ccc(F)c(Cl)c3)ncnc2cc1O[C@H]1CCOC1 [Afatinib]  50.1
2. Cc1cc(C(C#N)c2ccc(Cl)cc2)c(Cl)cc1NC(=O)c1cc(I)cc(I)c1O (stereo not given) [Closantel] + CN(C)C/C=C/C(=O)Nc1cc2c(Nc3ccc(F)c(Cl)c3)ncnc2cc1O[C@H]1CCOC1 [Afatinib]  50.6
3. CCCCCCCCCCCC[N+](C)(C)CCOc1ccccc1.[Br-] [Domiphen Bromide] + CN(C)C/C=C/C(=O)Nc1cc2c(Nc3ccc(F)c(Cl)c3)ncnc2cc1O[C@H]1CCOC1 [Afatinib]  51
4. CCCCCCCCCCCCCCCC[n+]1ccccc1.[Cl-] [Cetylpyridinium Chloride] + CN(C)C/C=C/C(=O)Nc1cc2c(Nc3ccc(F)c(Cl)c3)ncnc2cc1O[C@H]1CCOC1 [Afatinib]  52
5. Cc1cc(C(C#N)c2ccc(Cl)cc2)c(Cl)cc1NC(=O)c1cc(I)cc(I)c1[O-].[Na+] (stereo not given) [Closantel Sodium] + CN(C)C/C=C/C(=O)Nc1cc2c(Nc3ccc(F)c(Cl)c3)ncnc2cc1O[C@H]1CCOC1 [Afatinib]  53.2

Source: the supplement of paper PMC6992640
